# C8 TRAIL sens: sensitizes caspase-8 expressing cells to TRAIL; NB7+C8 cells + TRAIL, ATPlite viability luminescence; inhibition (viability loss, TRAIL sensitization), % at 10 µM; 360,000 tested, 1% active;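 active = compounds causing at least 50% loss of cell viability in the single-dose screen, relative to plate controls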
# SENP7 inh: SENP7 protease inhibition; Q9BQF6; recombinant SENP7, Z-RLRGG-aminoluciferin luminescence, 40 min; inhibition, % at 5 µM; 330,000 tested, 1.5% active; AID 434973;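 active = inhibition above about 50% at the single test dose, limit read from the data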;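 also: plate controls were DMSO with enzyme for no effect and no enzyme buffer wells for full effect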
# SENP6 block: inhibitors of human SENP6 protease | Q9GZR1 | Recombinant SENP6 catalytic domain, aminoluciferin luminescence | inhibition, % at 10 µM | 330,000 tested, 1.8% active;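 active = inhibition above about 50% at the single tested dose, limit read from the data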;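 also: plate controls were DMSO wells with enzyme for no effect and DMSO wells lacking enzyme for full effect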
# Target sequence (Q9GZR1 628-1112 limits assumed): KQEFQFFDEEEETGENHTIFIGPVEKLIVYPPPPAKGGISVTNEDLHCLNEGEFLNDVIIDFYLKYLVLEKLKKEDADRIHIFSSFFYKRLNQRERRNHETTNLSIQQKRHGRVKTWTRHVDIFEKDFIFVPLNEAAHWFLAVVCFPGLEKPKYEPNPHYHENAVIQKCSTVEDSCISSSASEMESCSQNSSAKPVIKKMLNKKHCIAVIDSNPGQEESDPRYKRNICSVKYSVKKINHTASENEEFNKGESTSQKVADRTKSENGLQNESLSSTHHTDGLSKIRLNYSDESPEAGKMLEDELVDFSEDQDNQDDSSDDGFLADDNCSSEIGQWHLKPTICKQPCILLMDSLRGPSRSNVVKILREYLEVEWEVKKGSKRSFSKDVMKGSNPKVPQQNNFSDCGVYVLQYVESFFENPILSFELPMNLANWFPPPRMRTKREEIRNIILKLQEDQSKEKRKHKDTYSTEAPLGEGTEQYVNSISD
# SENP8 block-1: SENP8 protease inhibition; AID 2540; purified SENP8, Z-RLRGG-aminoluciferin cleavage, luminescence; Q96LD8; inhibition, % at 10 µM; 330,000 tested, 1.2% active; in the data active = inhibition above about 50%
# PPC-1+TRAIL kill: PPC-1 cancer cell killing with TRAIL present | cell killing (% activity), % at 4 µM or 5 µM | 220,000 tested, 0.41% active | PPC-1 cells + TRAIL, ATPLite viability luminescence;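 active = cell killing above 50% in the first pass at 4 µM, then a duplicate retest at 5 µM averaging 50% or more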;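 also: plate controls were cells with TRAIL plus DMSO for no effect and medium-only wells lacking cells for full effect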
# SENP8 block-2: SENP8 (human) protease inhibition. AID 602440. recombinant SENP8, Nedd8 substrate fluorescence. Q96LD8. 360,000 tested, 0.64% active. inhibition, % at 20 µM; in the data active = inhibition mostly above about 40%, no sharp cut-off; inactive = mostly below about 27%
# SENP8 conf: confirmation of human SENP8 protease inhibitors; 6,200 tested, 40% active; Recombinant SENP8, Z-RLRGG-aminoluciferin luminescence, 60 min; shares compounds with SENP7 inh; inhibition, % at 12.5 µM;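 active = mean inhibition across replicates above about 50%, limit read from the data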
# SENP6 confirm: human SENP6 inhibition, confirmed | shares compounds with SENP7 inh | recombinant SENP6, Z-RLRGG-aminoluciferin luminescence | inhibition, % at 12.5 µM | 6,200 tested, 58% active
# SENP7 confirm: human SENP7 inhibition, confirmed; inhibition, % at 12.5 µM; 6,200 tested, 69% active; recombinant SENP7, Z-RLRGG-aminoluciferin luminescence, 40 min; shares compounds with SENP7 inh
# Casp3 select: selectivity test for SENP inhibitors: human caspase-3 inhibition | purified caspase-3, Z-DEVD-aminoluciferin luminescence, 60 min | inhibition, % at 12.5 µM | AID 488918 | 6,200 tested, 60% active | shares compounds with SENP7 inh;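 active = mean inhibition above about 50%, limit read from the data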;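 also: plate controls were enzyme with DMSO for no effect and wells without caspase-3 for full effect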
# Luc interf: counter-screen for SENP inhibitors: luminescence interference; shares compounds with SENP7 inh; Pre-incubated SENP8/Z-RLRGG-aminoluciferin, luciferase luminescence interference; inhibition, % at 12.5 µM; 6,200 tested, 39% active; AID 488919;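 active = mean inhibition above about 50% when retested at one dose, limit read from the data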;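 also: plate controls were DMSO wells with completed reaction for no effect and substrate without enzyme for full effect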
# Numbers without * were called inactive; . = not tested or not shown. Most compounds without a hit are left out; they make up all but 3% or so of the library.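 The calls were made as follows, unless noted: active = mean inhibition above about 50% in the one-dose retest (limit read from the data); inactive = the rest.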
SMILES,C8 TRAIL sens,SENP7 inh,SENP6 block,SENP8 block-1,PPC-1+TRAIL kill,SENP8 block-2,SENP8 conf,SENP6 confirm,SENP7 confirm,Casp3 select,Luc interf
O=S(=O)(NCc1ccccc1F)NCc1ccccc1F,17,3,5,1,7,14,.,.,.,.,.
Cc1ccc(S(=O)(=O)Oc2ccccc2/C=N/N=C(N)N)cc1,-4,7,16,3,32,18,.,.,.,.,.
CC(=O)c1ccc(N=Nc2ccc(C)cc2)cc1,47,87*,85*,82*,44,22,61*,62*,79*,68*,48
O=C(NCc1ccncc1)C(=O)N/N=C/c1cccnc1,-5,5,-2,0,-7,6,.,.,.,.,.
O=C(Nc1ccc2c(c1)CCCN2C(=O)c1ccccc1)c1ccccc1,16,83*,84*,78*,.,8,12,85*,97*,85*,67*
CCOc1ccc(NC(=O)CC2C(=O)N(CC)C(=S)N2NC(=O)c2ccncc2)cc1 (centres undefined),-13,-2,-8,-4,-6,35,.,.,.,.,.
COc1ccc(S(=O)(=O)Nc2cc3c4c(c2)CCN4C(=O)CC3)cc1,-1,-1,-2,-1,.,13,.,.,.,.,.
CC(=O)C1=C(O)C(=CC=Cc2ccccc2)OC1=O,33,.,.,.,.,-437,.,.,.,.,.
CN(CCC#N)c1ccc(/C=C(\C#N)c2ccccn2)cc1,84*,1,76*,80*,15,-15,91*,92*,99*,89*,92*
Cc1ccc(NC(=O)c2cc3cccc([N+](=O)[O-])c3[nH]2)cc1,6,89*,71*,56*,10,15,57*,63*,96*,66*,55*
COc1ccc(-c2nc3ccccn3c2Cl)cc1,72*,100*,97*,96*,.,-263,5,99*,103*,98*,97*
Oc1sc(C=Nc2ccccc2)c2ccccc12,-5,60*,28,62*,23,-252,81*,83*,96*,53*,82*
O=C1CCCC[C@@H](O)[C@H](O)C[C@H](c2ccccc2)O1,-14,.,.,.,.,21,.,.,.,.,.
CN1/C(=C/C(=O)c2cccs2)Sc2ccccc21,57*,83*,90*,84*,46,-284,94*,94*,102*,94*,92*
CC1=NN(C(N)=S)C(=O)C1N=Nc1ccccc1C (centres undefined),-7,48,-2,75*,15,35,31,41,58*,70*,23
c1ccc(SSc2ccccn2)nc1,21,-3,13,5,.,32,.,.,.,.,.
Cc1nc2sc(C)c(C)c2c(=O)o1,3,-4,-7,-7,14,8,.,.,.,.,.
Cc1cc(N2C(=O)C(O)=C(C(=O)c3cc4ccccc4o3)C2c2cccs2)no1 (centres undefined),10,5,-8,-3,.,-18,.,.,.,.,.
CCc1ccc(/C=C2/SC(=S)N(CCC(=O)NCCCN3CCOCC3)C2=O)cc1,25,-5,-7,-10,.,19,.,.,.,.,.
CCN(CC)c1ccc(C(=O)NNC(=O)CCNC(=O)c2ccccc2)cc1,11,-6,-11,-14,.,-11,.,.,.,.,.
COC(=O)Nc1nnc(-c2ccccc2Cl)s1,36,72*,76*,50,27,-139,57*,56*,83*,50,23
OCCCCNc1cccc2ccccc12,3,-6,63*,45,10,-309,2,20,3,-1,-4
Cc1ccc(C(=O)Nc2ccc3c(c2)OCO3)cc1Cl,17,51*,5,-11,.,0,-3,0,61*,36,-1
CCOC(=O)c1sc(NC(=O)c2ccc(OC)cc2)nc1C,9,50,-2,4,6,-63,.,.,.,.,.
O=S(=O)(c1ccc(NCCOc2ccccc2)nc1)N1CCCC1,3,-1,-3,1,.,3,.,.,.,.,.
SMILES,C8 TRAIL sens,SENP7 inh,SENP6 block,SENP8 block-1,PPC-1+TRAIL kill,SENP8 block-2,SENP8 conf,SENP6 confirm,SENP7 confirm,Casp3 select,Luc interf
O=C(O)c1ccc(/C=C2/SC(=S)N(Cc3ccccc3)C2=O)cc1,-4,.,.,.,.,17,.,.,.,.,.
COc1cccc(NC(=O)c2ncc(Cl)c(Cl)c2Cl)c1,1,90*,70*,87*,-7,17,49,89*,101*,91*,18
COc1cccc(NC(=O)Nc2ccccc2C(N)=O)c1,3,82*,74*,61*,-2,-46,70*,68*,90*,85*,77*
O=C(N/N=C/c1ccc(O)c([N+](=O)[O-])c1)c1ccncc1,-20,49,57*,20,6,31,38,26,66*,79*,15
CCc1c(C)nc2c(-c3ccccc3OC)c(C)[nH]n2c1=O,-25,-8,15,-5,.,-71,.,.,.,.,.
O=C(C1=NOC2(C1)C(=O)Nc1ccccc12)N1CCOCC1 (centres undefined),34,.,.,.,.,17,.,.,.,.,.
Cc1ccc(OCc2csc(N)n2)cc1,11,9,-18,-6,8,18,.,.,.,.,.
Cc1nc(C(=O)O)sc1C1(C)CC(c2cccc([N+](=O)[O-])c2)=NO1 (centres undefined),-16,0,-7,-1,.,11,.,.,.,.,.
COC(=O)c1ccc(/C=C/c2nc3ccccc3c(=O)[nH]2)cc1,53*,96*,89*,85*,.,-321,29,24,52*,63*,-4
O=C(c1ccc(S(=O)(=O)c2ccccc2Cl)c([N+](=O)[O-])c1)N1CCCCCC1,30,6,2,-3,32,17,.,.,.,.,.
O=C(O)c1ccc(/C=C/C(=O)c2ccc3c(c2)OCCCO3)cc1,46,43,60*,21,.,14,70*,57*,74*,2,78*
CCOC(=O)c1ccc(-c2ccc(CO)o2)cc1,1,55*,65*,29,0,-272,60*,57*,86*,73*,64*
Nc1c(C(=O)NCc2ccco2)c2nc3ccccc3nc2n1CCc1ccccc1F,-4,34,51*,40,19,-300,2,6,-9,2,-2

# Screening data as filed in PubChem.
